{"source": "PubChem BioAssay AID1851", "about": "(National Center for Advancing Translational Sciences (NCATS), 2009)", "note": "The whole screen tested about 16,000 compounds, of which about 5,800 (36%) were called active. About 23% were inconclusive and are not listed. The call rests on the fitted dose curve; in most records, active means well fitted curve in the direction sought with a large enough effect; inconclusive means small, poorly fitted or top-dose-only effect, or effect the other way; inactive means no such curve, though single readings can be large or run the other way. The list shows a part of the results. On the % scale 0 is the no-effect control and ±100 the full control effect.", "data": [{"biological_target": "Cytochrome P450 2C19 (Homo sapiens) (UniProt P33261)", "sequence (P33261 whole entry, looked up)": "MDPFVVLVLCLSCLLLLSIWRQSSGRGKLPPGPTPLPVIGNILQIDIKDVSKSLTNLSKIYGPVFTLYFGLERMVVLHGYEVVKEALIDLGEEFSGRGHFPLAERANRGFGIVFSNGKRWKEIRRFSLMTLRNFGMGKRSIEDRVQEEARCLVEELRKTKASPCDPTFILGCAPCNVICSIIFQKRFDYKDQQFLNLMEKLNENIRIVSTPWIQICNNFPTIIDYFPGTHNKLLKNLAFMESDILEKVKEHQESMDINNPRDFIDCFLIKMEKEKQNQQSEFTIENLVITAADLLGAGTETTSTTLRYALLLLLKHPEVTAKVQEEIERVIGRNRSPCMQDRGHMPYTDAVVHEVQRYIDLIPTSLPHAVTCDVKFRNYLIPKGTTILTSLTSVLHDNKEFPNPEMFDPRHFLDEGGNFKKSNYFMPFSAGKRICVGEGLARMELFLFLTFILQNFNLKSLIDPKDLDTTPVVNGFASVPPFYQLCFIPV", "experiment": "Cytochrome panel assay with activity outcomes", "conditions": "recombinant CYP, pro-luciferin dealkylation, luminescence, p450-cyp2c19; series mostly up to 57.1 µM; activity, negative = inhibition: at the top concentration", "values": [{"smiles": "CN(C)Cc1c[nH]c2ccccc12", "activity, negative = inhibition": "-31.4% [at 25.6 µM] (inactive)"}, {"smiles": "C[N+]1(C)CCO[C@](O)(c2ccc(-c3ccc([C@]4(O)C[N+](C)(C)CCO4)cc3)cc2)C1", "activity, negative = inhibition": "23.6% [at 25.6 µM] (inactive)"}, {"smiles": "CC[C@]1(c2cccc(O)c2)CCCCN(C)C1", "activity, negative = inhibition": "16.1% [at 25.6 µM] (inactive)"}, {"smiles": "OC(c1ccccc1)(c1ccccc1)C1CCNCC1", "activity, negative = inhibition": "-28% [at 25.6 µM] (inactive)"}, {"smiles": "Cc1cc(C(C)(C)C)cc(C)c1CC1=NCCN1", "activity, negative = inhibition": "-13.7% (inactive)"}, {"smiles": "C[C@@H]1O[C@@H](O[C@H]2C[C@@H](O)[C@]3(CO)[C@@H]4[C@@H](O)C[C@]5(C)[C@H]([C@@H]6COC(=O)C6)CC[C@@]5(O)[C@H]4CC[C@@]3(O)C2)[C@H](O)[C@H](O)[C@@H]1O", "AC50": "inactive"}, {"smiles": "C=C(C)[C@H]1CC[C@]2(C(=O)O)CC[C@]3(C)[C@@H](CC[C@H]4[C@@]5(C)CC[C@@H](O)C(C)(C)[C@@H]5CC[C@@]43C)[C@H]12", "activity, negative = inhibition": "24.5% [at 25.6 µM] (inactive)"}, {"smiles": "CP(=O)(O)C1=CCNCC1", "activity, negative = inhibition": "-20.7% (inactive)"}, {"smiles": "O=C(Oc1ccccc1)N1CCC2(CCN(Cc3nccs3)CC2)CC1", "activity, negative = inhibition": "-5.16% (inactive)"}, {"smiles": "CN(C)CC/C=C1\\c2ccccc2Sc2ccc(Cl)cc21", "activity, negative = inhibition": "-17.3% [at 11.4 µM] (inactive)"}, {"smiles": "c1csc(CN2CCC3(CCNCC3)CC2)n1", "activity, negative = inhibition": "43.8% (inactive)"}, {"smiles": "CN(C)CCC(=O)[C@@]1(O)CC[C@H]2[C@H]3CC=C4C[C@@H](O)CC[C@]4(C)[C@H]3CC[C@]21C", "activity, negative = inhibition": "13.6% [at 11.4 µM] (inactive)"}, {"smiles": "C[N+](C)(C)CCCCCCCCCC[N+](C)(C)C", "activity, negative = inhibition": "4.81% [at 25.6 µM] (inactive)"}, {"smiles": "C1C[C@@H]2CN(CCCN3CCOCC3)[C@@H](C1)O2", "activity, negative = inhibition": "-1.65% [at 11.4 µM] (inactive)"}, {"smiles": "CN1[C@H]2CC(=O)C[C@@H]1[C@@H](O)C2", "activity, negative = inhibition": "8.15% [at 25.6 µM] (inactive)"}, {"smiles": "C[C@@]12CC[C@H]3[C@@H](CC[C@@H]4C[C@H]5S[C@H]5C[C@]43C)[C@H]1CC[C@H]2O", "AC50": "0.0631 µM (active)"}, {"smiles": "C[C@H](Br)C(=O)c1ccc2cc(Br)c3ccccc3c2c1", "activity, negative = inhibition": "-42.1% [at 11.4 µM] (inactive)"}, {"smiles": "C[C@]12CC[C@H](O)C[C@@H]1CC[C@H]1[C@H]2CC[C@]2(C)[C@H](C(=O)CO)CC[C@@H]12", "activity, negative = inhibition": "-19.9% (inactive)"}, {"smiles": "COc1ccc2[nH]cc(CCN(C)C)c2c1", "activity, negative = inhibition": "9.02% (inactive)"}, {"smiles": "FC(F)(F)c1nc2ccc(SSc3ccc4nc(C(F)(F)F)[nH]c4c3)cc2[nH]1", "AC50": "5.01 µM (active)"}, {"smiles": "C=Cn1ccnc1P(=S)(c1nccn1C=C)C1CCCCC1", "AC50": "3.55 µM (active)"}, {"smiles": "COC(=O)C1(C)C=C2C(=C(C)C(=O)C2C)CN1", "note": "(stereo not given)", "activity, negative = inhibition": "-14.7% (inactive)"}, {"smiles": "Nc1ccccc1O.O.O=C(O)[C@H]1[O][Sb][O][C@H]1C(=O)O", "activity, negative = inhibition": "16.1% [at 11.4 µM] (inactive)"}, {"smiles": "Nc1ccc(CCN2CCN(c3cccc(C(F)(F)F)c3)CC2)cc1", "AC50": "7.94 µM (active)"}, {"smiles": "NCCc1ccc(S(=O)(=O)F)cc1", "AC50": "inactive"}, {"smiles": "CS(=O)(=O)N1CCCC(C(=O)N2CCC3(CC2)OCCO3)C1", "note": "(stereo not given)", "AC50": "10 µM (active)"}, {"smiles": "CCN1C[C@]2(COC)CC[C@H](O)[C@@]34[C@@H]5C[C@H]6[C@@H](OC)[C@H]5[C@](O)(C[C@@H]6OC)[C@@](O)([C@@H](OC)[C@H]23)[C@@H]14", "activity, negative = inhibition": "33.2% [at 25.6 µM] (inactive)"}, {"smiles": "O=c1ccc2[nH]cc(C3=CCNCC3)c2[nH]1", "AC50": "0.126 µM (active)"}, {"smiles": "N[C@@]1(C(=O)O)CC[C@H](C(=O)O)C1", "AC50": "inactive"}, {"smiles": "O=C(O)CN1CCN(CC(=O)O)CC(=O)[O][Hg][O]C(=O)C1", "AC50": "0.794 µM (active)"}, {"smiles": "CCN1C[C@]2(C)CC[C@@H](O)[C@]34[C@@H]5CC6[C@@H](OC)C[C@@](O)([C@H]5[C@@H]6O)[C@@H](C[C@@H]23)[C@H]14", "activity, negative = inhibition": "21.5% (inactive)"}, {"smiles": "Cn1c(=O)c2[nH]cnc2n(C)c1=O", "activity, negative = inhibition": "24.9% (inactive)"}, {"smiles": "c1csc(CN2CC3(CCNCC3)C2)n1", "activity, negative = inhibition": "-22.8% (inactive)"}, {"smiles": "CN1CCc2cc3c(cc2[C@@H]1[C@@H]1OC(=O)c2c1ccc1c2OCO1)OCO3", "AC50": "0.0501 µM (active)"}, {"smiles": "CCNC(=O)O/N=C(\\C)c1sc(-c2ccccc2)nc1C", "AC50": "11.2 µM (active)"}, {"smiles": "C/C(=C\\c1ccc(N(C)C)cc1)[N+](=O)[O-]", "AC50": "14.1 µM (active)"}, {"smiles": "C/C(=N\\OC(=O)NC(C)C)c1sc(-c2ccc(Cl)cc2)nc1C", "AC50": "5.01 µM (active)"}, {"smiles": "CC(C)C12CN3CC(C(C)C)(CN(C1)C3c1cccnc1)C2=O", "note": "(stereo not given)", "AC50": "14.1 µM (active)"}, {"smiles": "NC(=O)c1cc(N2CC2)c([N+](=O)[O-])cc1[N+](=O)[O-]", "activity, negative = inhibition": "-21% (inactive)"}, {"smiles": "COC(=O)Nc1nc2ccc(C(=O)c3cccs3)cc2[nH]1", "activity, negative = inhibition": "-1.51% (inactive)"}, {"smiles": "c1cncc(CNCCN2CCNCC2)c1", "activity, negative = inhibition": "7.54% [at 11.4 µM] (inactive)"}, {"smiles": "CN(C)C(=O)Oc1ccc[n+](C)c1", "activity, negative = inhibition": "73.3% (inactive)"}, {"smiles": "CC(C(=O)c1c[nH]c2ccccc12)N1CCSCC1", "note": "(stereo not given)", "AC50": "8.91 µM (active)"}, {"smiles": "O=C(O)[C@@H](O)[C@@H](O)[C@@H]1[O][Sb][O][C@@H]1CO", "activity, negative = inhibition": "21.2% [at 11.4 µM] (inactive)"}, {"smiles": "NO", "activity, negative = inhibition": "2.63% (inactive)"}, {"smiles": "CC[C@H]1CN2CCc3cc(OC)c(OC)cc3[C@H]2C[C@@H]1C[C@H]1NCCc2c1[nH]c1ccc(O)cc21", "activity, negative = inhibition": "34.7% [at 11.4 µM] (inactive)"}, {"smiles": "CN1[C@@H]2CC[C@H]1CC(OC(=O)c1cc(Cl)cc(Cl)c1)C2", "note": "(stereo not given in full)", "AC50": "inactive"}, {"smiles": "NCCCC[C@H](N[C@@H](CCc1ccccc1)C(=O)O)C(=O)N1CCC[C@H]1C(=O)O", "activity, negative = inhibition": "33.4% [at 25.6 µM] (inactive)"}, {"smiles": "Cc1cc(Cc2cc(C)c(N)cc2N)c(N)cc1N", "activity, negative = inhibition": "-42.7% [at 11.4 µM] (inactive)"}, {"smiles": "C[C@@]12CC[C@@H]3c4ccc(O)cc4CC[C@H]3[C@H]1CC[C@H]2O", "activity, negative = inhibition": "-29.4% [at 25.6 µM] (inactive)"}, {"smiles": "COc1ccc2c(c1)CN([C@H](C)[C@@H]1CC[C@@H]3[C@H]4CC[C@H]5C[C@@H](O)CC[C@@]5(C)[C@H]4CC[C@]31C)CO2", "AC50": "1 µM (active)"}, {"smiles": "COc1cc2c(cc1O)C[C@@H]1c3c(cc(O)c(OC)c3-2)CCN1C", "activity, negative = inhibition": "12.7% [at 11.4 µM] (inactive)"}, {"smiles": "C=CCN1C(=O)NC(=O)/C(=C/c2cccn2C)C1=O", "activity, negative = inhibition": "-26.7% (inactive)"}, {"smiles": "CCCN1CCC[C@H](c2cccc(C#N)c2)C1", "activity, negative = inhibition": "20.2% (inactive)"}, {"smiles": "CN1CC[C@@]2(CCCN(C(=O)c3ccco3)C2)C1", "AC50": "inactive"}, {"smiles": "CSCC[C@@H](N)P(C)(=O)O", "activity, negative = inhibition": "29.3% [at 11.4 µM] (inactive)"}, {"smiles": "C[C@@H](O)CN(CCN(C[C@@H](C)O)C[C@@H](C)O)C[C@@H](C)O.O=[N+]([O-])O.[Cu]", "AC50": "0.398 µM (active)"}, {"smiles": "CN1CCN(c2ccc([N+](=O)[O-])c(N/N=C3\\CN4CCC3CC4)c2)CC1", "AC50": "7.08 µM (active)"}, {"smiles": "C[C@@]12CC[C@@H]3[C@@H](CC[C@H]4C[C@@H](O)CC[C@]43C)[C@H]1CC[C@@H]2c1cc(C(F)(F)F)n[nH]1", "AC50": "2.51 µM (active)"}, {"smiles": "Cc1cccc([C@H](C)c2cnc[nH]2)c1C", "AC50": "5.01 µM (active)"}]}]}
